A short description of assay [1]: compounds binding Alexa647 anti-His antibody – biochemical, small-molecule microarray, 635 nm fluorescence, artefact control for SMM control protein annotation, primary screen (AID 1128).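 Further: score merges feature fluorescence with signal-to-noise for each printed compound spot.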 To be noted: higher = more signal.
In assay [2] the test system is Human papillomavirus type 1a E7 protein (residues 1-88). The assay is described as follows: HPV1a E7 small-molecule binders, primary screen, biochemical, small-molecule microarray, residues 1-88, 635 nm (AID 1129). To be noted: small-molecule microarray binding, fluorescence 635 nm; higher = more signal.
Assay [3] deals with Focal adhesion kinase 1 (Homo sapiens) (UniProt Q05397). As to the kind of experiment: PTK2 protein binding on printed compound slides – biochemical, small-molecule microarray, 635/667 nm fluorescence, BSA, DTT, primary screen (AID 1130).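 Further: composite of spot emission at 667 nm and signal to noise over triplicate slides.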 The settings on record: 635 nm fluorescence, higher = more signal.
For assay [4], the system named is Fibrinogen (Alexa647-labelled). The assay is described as follows: Alexa647-fibrinogen binding to printed small molecules – biochemical, small-molecule microarray, 635/667 nm fluorescence, artefact control for SMM control-protein annotation, profiling panel (AID 1131).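 Further: z-score merges 667 nm fluorescence with per-spot signal-to-noise over triplicate slides.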 The settings on record: fibrinogen-A647 binding fluorescence, higher = more signal.
Assay [5] has as its target Follistatin (Homo sapiens) (UniProt P19883). As to the kind of experiment: FST protein binding to printed compounds – biochemical, small-molecule microarray, 635/667 nm fluorescence, primary screen (AID 1132). To be noted: 635 nm fluorescence, higher = more signal.
In assay [6] the target is Fibroblast growth factor 2 (Homo sapiens) (UniProt P09038). The assay is described as follows: basic fibroblast growth factor binding to printed compounds – biochemical, small-molecule microarray, 635/667 nm fluorescence, primary screen (AID 1133). The settings on record: FGF2, fluorescence 635/667, higher = more signal.
A short description of assay [7]: JC-1 mitochondrial potential readout, lung cancer cells – cell-based, A549, JC-1 fluorescence, basal, 24 h, 100 nL, profiling panel (AID 1138).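 Further: A549 lung adenocarcinoma cells under basal conditions with no added stimulus; test concentration not given here.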 The settings on record: higher = more signal.
A further assay deals with Lefty1. The assay is described as follows: Lefty1 protein binding to printed compounds – biochemical, small-molecule microarray, 635/667 nm fluorescence, primary screen (AID 1139). The settings on record: fluorescence 635/667, higher = more signal.
Assay [8] has as its system wheat germ agglutinin (Triticum aestivum), Alexa647-labelled. As to the kind of experiment: Alexa647-WGA lectin binding to printed small molecules – biochemical, small-molecule microarray, 635/667 nm fluorescence, artefact control for SMM control-protein annotation, profiling panel (AID 1140).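 Further: score merges 667 nm feature emission with signal to noise over triplicate slides.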 The settings on record: WGA-A647 binding, 635 nm fluorescence, higher = more signal.

In assay [9] the target is Luciferin 4-monooxygenase (Photinus pyralis) (UniProt P08659). The assay is described as follows: inhibition of purified Photinus pyralis luciferase – biochemical, luminescence, purified enzyme, 2006 set, primary screen (AID 1141).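 Further: cell-free assay with purified firefly luciferase at 100 ng per well in PBS; test concentration not given here.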 To be noted: purified firefly luciferase, SteadyGlo luminescence, 30 min; higher = more signal, called active from +8 up or from −8 down.
The subject of assay [10] is Wnt5a (protein binding on small-molecule microarray). As to the kind of experiment: small molecules binding Wnt5a protein – biophysical, small-molecule microarray, 635/667 nm fluorescence, primary screen (AID 1142).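 Further: fluorescence read at 667 nm with signal to noise per printed feature.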 The settings on record: 635 nm fluorescence, higher = more signal.
A short description of assay [11]: ATP-based viability of Huh7 replicon cells – cell-based, CellTiter-Glo luminescence, basal, 48 h, cytotoxicity control for HCV replication inhibitor project, primary screen (AID 1143).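 Further: Huh7 hepatoma cells carrying a hepatitis C replication reporter with no stimulus; test concentration not given here.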 To be noted: higher = more signal, called active from +8 up or from −8 down.
Assay [12] in a line: Pseudomonas biofilm growth suppression – PAO1 strain, BacTiter-Glo luminescence, LB-PBS, primary screen (AID 1144). The settings on record: P. aeruginosa PAO1 biofilm, 12 h, higher = more signal.
A short description of assay [13]: basal CRE-LacZ reporter activity in PC12 – cell-based, unstimulated, primary screen (AID 1145). To be noted: no forskolin, luminescence, 4.5 h, higher = more signal, called active from +8 up or from −8 down.
A short description of assay [14]: forskolin-driven CRE-LacZ activity in PC12 – cell-based, CRE-LacZ reporter, forskolin-stimulated, primary screen (AID 1146).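 Further: PC12 cells with 6xCRE LacZ reporter stimulated by forskolin 10 µM; beta-galactosidase reporter signal reflecting CREB driven transcription.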 The settings on record: luminescence, 4.5 h, higher = more signal, called active from +8 up or from −8 down.
Assay [15] concerns the target Streptavidin (Streptomyces avidinii) (UniProt P22629). As to the kind of experiment: compounds binding control protein streptavidin – biophysical, small-molecule microarray, 635/667 nm fluorescence, artefact control for SMM compound annotation, primary screen (AID 1147).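 Further: signal reflects streptavidin binding to arrayed compounds as a control protein.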 To be noted: higher = more signal.
Assay [16] is described as follows: probe aInhba binding on compound microarray – biochemical, small-molecule microarray, 635/667 nm fluorescence, primary screen (AID 1148).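 Further: score merges 667nm spot fluorescence with signal-to-noise for antibody binding to printed compounds.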 The settings on record: higher = more signal.
In assay [17] the target is Torsin-1A (Homo sapiens) (UniProt O14656). As to the kind of experiment: TOR1A wild-type binding on microarray – cell lysate, small-molecule microarray, lysate, 635/667 nm, primary screen (AID 1149). To be noted: COS7 hTOR1A-WT lysate, 635 nm fluorescence, higher = more signal.
For assay [18] the target is unchanged. The assay is described as follows: torsin A mutant lysate binding on microarrays – cell lysate, small-molecule microarray, COS7 lysate, 635/667 nm fluorescence, primary screen (AID 1150).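 Further: score pools 667 nm emission and signal to noise measuring lysate protein binding.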 To be noted: COS7 hTOR1A mutant lysate, 635 nm fluorescence, higher = more signal.
Assay [19] concerns Sonic hedgehog protein (Shh). The assay is described as follows: Sonic hedgehog microarray binding compounds – biochemical, small-molecule microarray, 635/667 nm fluorescence, primary screen (AID 1151).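 Further: Shh protein binding to compounds spotted on small-molecule microarray slides; score combines spot fluorescence intensity with signal-to-noise across triplicate slides.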 The settings on record: 635 nm fluorescence, higher = more signal.

Five compounds from PubChem BioAssay can be followed below.

Calls of active or inactive are those of the source. Unless noted, how the calls were made is not given here.

Chain of Follistatin (Homo sapiens) (P19883 whole entry, looked up): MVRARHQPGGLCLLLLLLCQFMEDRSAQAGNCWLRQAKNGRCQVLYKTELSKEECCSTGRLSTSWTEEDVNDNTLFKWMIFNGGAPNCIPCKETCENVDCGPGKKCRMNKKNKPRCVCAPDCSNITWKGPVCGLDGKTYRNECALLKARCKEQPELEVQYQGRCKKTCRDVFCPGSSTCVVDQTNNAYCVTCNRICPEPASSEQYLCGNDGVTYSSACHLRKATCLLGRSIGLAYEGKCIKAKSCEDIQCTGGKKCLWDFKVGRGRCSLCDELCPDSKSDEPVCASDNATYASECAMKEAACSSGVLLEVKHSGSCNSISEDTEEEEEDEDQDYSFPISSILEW
Chain of Luciferin 4-monooxygenase (Photinus pyralis) (P08659 whole entry, looked up): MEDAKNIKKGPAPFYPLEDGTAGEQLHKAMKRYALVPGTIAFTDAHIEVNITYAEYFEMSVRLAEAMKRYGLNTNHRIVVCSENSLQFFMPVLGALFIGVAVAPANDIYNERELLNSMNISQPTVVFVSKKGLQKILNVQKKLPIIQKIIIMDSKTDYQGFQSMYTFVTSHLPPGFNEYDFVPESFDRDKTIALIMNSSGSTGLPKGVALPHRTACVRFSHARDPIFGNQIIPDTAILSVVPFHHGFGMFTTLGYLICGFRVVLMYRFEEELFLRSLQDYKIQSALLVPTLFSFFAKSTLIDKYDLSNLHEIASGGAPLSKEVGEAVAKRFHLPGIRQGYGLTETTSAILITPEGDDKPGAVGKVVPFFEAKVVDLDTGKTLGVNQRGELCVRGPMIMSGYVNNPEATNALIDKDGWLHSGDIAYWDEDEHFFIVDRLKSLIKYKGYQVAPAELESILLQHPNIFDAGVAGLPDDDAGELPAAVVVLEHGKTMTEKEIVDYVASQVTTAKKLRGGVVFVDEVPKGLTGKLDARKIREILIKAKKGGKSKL
Chain of Streptavidin (Streptomyces avidinii) (P22629 whole entry, looked up): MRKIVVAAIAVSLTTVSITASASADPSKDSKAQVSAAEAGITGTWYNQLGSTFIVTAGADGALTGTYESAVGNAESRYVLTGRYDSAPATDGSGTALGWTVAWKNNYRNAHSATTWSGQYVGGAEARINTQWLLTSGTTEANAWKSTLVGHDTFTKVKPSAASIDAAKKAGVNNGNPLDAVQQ
Chain of Focal adhesion kinase 1 (Homo sapiens) (Q05397 whole entry, looked up): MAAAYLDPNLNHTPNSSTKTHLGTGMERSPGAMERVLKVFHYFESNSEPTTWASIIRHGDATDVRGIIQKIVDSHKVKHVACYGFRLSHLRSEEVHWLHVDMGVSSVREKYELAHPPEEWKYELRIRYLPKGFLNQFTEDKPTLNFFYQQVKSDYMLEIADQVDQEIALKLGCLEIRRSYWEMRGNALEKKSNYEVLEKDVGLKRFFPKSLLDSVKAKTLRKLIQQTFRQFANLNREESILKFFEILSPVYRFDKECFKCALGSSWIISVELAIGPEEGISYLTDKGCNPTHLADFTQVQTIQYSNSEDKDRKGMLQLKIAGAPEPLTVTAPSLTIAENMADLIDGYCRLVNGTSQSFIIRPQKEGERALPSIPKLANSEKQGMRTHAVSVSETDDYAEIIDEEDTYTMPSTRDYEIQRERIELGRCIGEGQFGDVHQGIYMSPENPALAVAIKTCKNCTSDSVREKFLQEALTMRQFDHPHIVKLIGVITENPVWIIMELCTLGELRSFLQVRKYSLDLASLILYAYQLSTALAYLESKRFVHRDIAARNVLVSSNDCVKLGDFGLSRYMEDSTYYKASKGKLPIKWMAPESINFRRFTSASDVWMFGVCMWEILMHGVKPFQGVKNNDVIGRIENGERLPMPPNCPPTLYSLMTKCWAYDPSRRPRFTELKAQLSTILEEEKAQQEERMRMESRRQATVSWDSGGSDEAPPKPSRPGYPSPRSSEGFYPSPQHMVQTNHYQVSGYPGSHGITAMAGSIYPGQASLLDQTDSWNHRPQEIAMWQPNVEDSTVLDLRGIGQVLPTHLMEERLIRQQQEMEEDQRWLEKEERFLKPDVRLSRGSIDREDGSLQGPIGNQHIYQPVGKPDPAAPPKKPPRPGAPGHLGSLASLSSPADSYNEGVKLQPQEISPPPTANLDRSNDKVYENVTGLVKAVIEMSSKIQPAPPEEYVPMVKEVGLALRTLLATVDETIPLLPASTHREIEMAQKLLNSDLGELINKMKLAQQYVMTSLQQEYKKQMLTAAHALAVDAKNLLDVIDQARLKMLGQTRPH
Chain of Torsin-1A (Homo sapiens) (O14656 whole entry, looked up): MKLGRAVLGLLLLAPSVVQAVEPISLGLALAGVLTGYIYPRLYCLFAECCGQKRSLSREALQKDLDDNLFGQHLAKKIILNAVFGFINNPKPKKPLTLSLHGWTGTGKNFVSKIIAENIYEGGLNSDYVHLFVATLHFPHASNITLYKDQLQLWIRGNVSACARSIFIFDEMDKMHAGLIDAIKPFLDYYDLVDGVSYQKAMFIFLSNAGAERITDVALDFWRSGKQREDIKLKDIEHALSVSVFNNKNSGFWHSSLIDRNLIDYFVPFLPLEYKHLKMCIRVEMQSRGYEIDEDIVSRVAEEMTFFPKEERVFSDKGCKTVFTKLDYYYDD
Chain of Fibroblast growth factor 2 (Homo sapiens) (P09038 whole entry, looked up): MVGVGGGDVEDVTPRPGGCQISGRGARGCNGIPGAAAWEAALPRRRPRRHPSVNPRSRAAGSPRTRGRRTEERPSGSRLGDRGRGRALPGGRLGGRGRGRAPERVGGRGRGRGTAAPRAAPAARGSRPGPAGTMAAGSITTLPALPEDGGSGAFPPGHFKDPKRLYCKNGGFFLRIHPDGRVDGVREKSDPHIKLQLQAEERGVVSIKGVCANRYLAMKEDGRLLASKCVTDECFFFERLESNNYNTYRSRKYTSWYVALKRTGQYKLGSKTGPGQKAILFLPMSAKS

For `COCCOC(=O)N1C(=O)[C@@]2(c3cc(C#Cc4ccc(OC)cc4)ccc31)[C@H](C(=O)N1CCCCCCC1)[C@H]1C(=O)O[C@H](c3ccccc3)[C@H](c3ccccc3)N1[C@@H]2c1ccc(O)cc1`, the composite z-score in assay [1] is -0.0844; in [2] it was 1.12; in [3], 0.277; in assay [4] it was 0.205; in assay [5] it was 1.38; in assay [6], 0.541. Also, the composite z-score was 1.04 in the assay on Lefty1; 0.351 in assay [8]; 0.164 in assay [10]; 0.123 in assay [15]; 0.696 in assay [16]; 0.536 with Torsin-1A (Homo sapiens) [17]. Besides, the composite z-score in the assay with Torsin-1A (Homo sapiens) [18] was determined as 0.864; in [19], 1.47. Also, the z-score was -1.42 in [7]; -0.0524 (inactive) in assay [9]; -5.16 (inactive) in assay [11]; -1.11 (inactive) in [12]; -1.02 (inactive) in assay [13]; -0.841 (inactive) in [14].

With `COC(=O)[C@@]1(Cc2ccccc2)[C@H]2c3cc(C(=O)N4CCCC4)n(Cc4ccsc4Br)c3C[C@H]2CN1C(=O)c1ccccc1`, the composite z-score in [1] was 1.6; in assay [2], 1.23; in [3], 0.619; in assay [4] it was 0.789; in assay [5], 0.647; in assay [6], -0.282. Further, the composite z-score is -0.524 with Lefty1; 1.25 in [8]; 0.38 in assay [10]; 1.21 in [15]; 0.407 in [16]; 0.147 with Torsin-1A (Homo sapiens) [17]. The composite z-score with Torsin-1A (Homo sapiens) [18] is 0.894; in assay [19] it was -1.01. The z-score is 1.88 in assay [7]; 1.79 (inactive) in assay [9]; -3.12 (inactive) in [11]; 0.389 (inactive) in [12]; 0.201 (inactive) in assay [13]; -0.813 (inactive) in [14].

In the case of `O=C1NC(=O)C2C1C=CC(C(O)c1ccc(Br)cc1)N2Nc1ccccn1` (stereo not given), the composite z-score in [1] came to 1.32; in assay [2], 0.173; in [3], 0.231; in assay [4], 0.995; in assay [5], 0.426; in [6], 0.657. Besides, the composite z-score with Lefty1 was -0.162; in assay [8], 0.806; in assay [10], 0.336; in [15] it was 0.363; in assay [16] it was 0.126; with Torsin-1A (Homo sapiens) [17] it was 0.196. Also, the composite z-score in the assay with Torsin-1A (Homo sapiens) [18] was 0.301; in assay [19] it was -0.248. Also, the z-score in [7] was 0.631; in assay [9] it was -1.52 (inactive); in assay [11], -0.0358 (inactive); in assay [12], -1.45 (inactive); in [13] it was -0.322 (inactive); in assay [14], 0.521 (inactive).

Regarding `COc1ccc(C(O)C2C=CC3C(=O)N(c4ccccc4)C(=O)C3N2Nc2ccc(C#N)cc2)c2ccccc12` (stereo not given), the composite z-score in assay [1] was 1.67; in assay [2] it was 1.25; in assay [3], 0.0632; in [4], 0.979; in [5], 0.944; in assay [6], -0.012. Also, the composite z-score in the assay on Lefty1 was found to be 0.392; in assay [8] it was 1.04; in assay [10] it was 0.0756; in [15] it was 2.49; in assay [16], 0.442; with Torsin-1A (Homo sapiens) [17] it was 0.109. In addition, the composite z-score in the assay with Torsin-1A (Homo sapiens) [18] was 0.917; in assay [19] it was -0.149. The z-score is -0.616 in assay [7]; -0.786 (inactive) in assay [9]; -0.127 (inactive) in [11]; -0.856 (inactive) in [12]; -0.143 (inactive) in [13]; 0.976 (inactive) in assay [14].

With `CO[C@H]1O[C@H](CO)[C@@H](OC(=O)Nc2ccc(Oc3ccccc3)cc2)[C@H](OC(=O)Nc2ccccc2-c2ccccc2)[C@@H]1OC(=O)Nc1ccccc1-c1ccccc1`, the composite z-score in [1] came out at 0.818; in [2] it was 1.07; in [3], 0.263; in assay [4] it was 0.964; in assay [5], 0.595; in assay [6] it was 0.295. The composite z-score was 0.841 in the assay with Lefty1; 0.773 in assay [8]; 0.58 in assay [10]; 0.819 in assay [15]; 0.588 in [16]; -0.21 with Torsin-1A (Homo sapiens) [17]. Moreover, the composite z-score was found to be 0.408 with Torsin-1A (Homo sapiens) [18] and 0.74 in assay [19]. The z-score in [7] was -0.426; in assay [9] it was -0.69 (inactive); in assay [11] it was -4.64 (inactive); in assay [12], -0.935 (inactive); in assay [13], -0.198 (inactive); in assay [14] it was -0.355 (inactive).
